# Assay results reported in PubChem BioAssay.
# Calls of active or inactive are those of the source. Unless noted, how the calls were made is not given here.
# Columns and labels:
# [1] = circadian clock period modulators, cell-based, LOPAC library, luminescence reporter (AID 2774); conditions: circadian reporter cells, at 7 µM, actives lie on both sides;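 further: values are relative to mean of DMSO wells on each plate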
# [2] = tested on: Hepatitis C virus NS3 helicase; assay: HCV NS3 helicase inhibitors, primary screen, biochemical, fluorescence polarization, LOPAC1280 library (AID 687035; in the data active means inhibition above about 37%); conditions: Purified HCV NS3 helicase, Cy5-dT15 ssDNA binding fluorescence polarization; stronger effect = higher value; concentration not given here
# [3] = Cy5 fluorescence quenching or enhancement artefacts, artefact control for HCV NS3 helicase inhibitor project, biochemical, LOPAC1280 (AID 687037); conditions: Cy5-DNA-NS3h complex fluorescence interference counterscreen
# [4] = sensitizers of A549 cells to miR-34 induction, primary screen, imaging, A549 dox-inducible miR-34, nuclei and caspase counts (AID 1347080;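 active means compounds whose cell count with miR-34 switched on is under 0.7 times the count with it off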); conditions: A549 miR-34 inducible, Hoechst nuclei count, 48 h
# [5] = phospholipid biosynthesis inhibitors in animal cells, primary screen, cell-based, LOPAC library, screen 4 (AID 1347384); conditions: phospholipid biosynthesis inhibition screen, at 10 µM
# [6] = viability rescue of complex I mutant cybrids, primary screen, cell-based, galactose medium, ATP luminescence (AID 1645843;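 active means z-score of at least 1.8 in each of two replicates, scored against plate mean and spread of sample wells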;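 further: positive z means more ATP and so rescue of galactose-driven cybrid death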); conditions: complex I mutant cybrid cells, 72 h, stronger effect = higher value
# [7] = stronger effect = lower value, cell number ratio, induced over uninduced
# [8] = measured here: relative caspase fold change +Dox/-Dox
# [9] = measured here: total cells with miR-34 induction, stronger effect = lower value
# [10] = measured here: total cells without miR-34 induction
SMILES,period change [1],inhibition [2],fluorescence ratio (interference) [3],"fold change [4, 7]","fold change [4, 8]","cell count [4, 9]","cell count [4, 10]",outcome [5],z-score [6]
OC[C@H]1O[C@@H](n2cnc3c(NC4CCCC4)ncnc32)C(O)[C@H]1O (stereo partly drawn),-0.095 h (inactive),-5% (inactive),1 (inactive),0.956 (inactive),1.31,9220,9650,inactive,1.05 (inactive)
CSc1nc(N)c2ncn([C@@H]3O[C@H](COP(=O)(O)OP(=O)(O)O)[C@H](O)C3O)c2n1 (stereo partly drawn),-0.26 h (inactive),33% (inactive),0.9 (inactive),1.03 (inactive),1.82,11000,10800,inactive,0.32 (inactive)
NCC(O)C1CCCCCCC1 (stereo not drawn),-0.04 h (inactive),-3% (inactive),1 (inactive),0.963 (inactive),1.08,9960,10300,inactive,0.085 (inactive)
CNCC[C@H](Oc1ccc(C(F)(F)F)cc1)c1ccccc1,0.185 h (inactive),-2% (inactive),1 (inactive),1.08 (inactive),0.944,7270,6730,inactive,-0.925 (inactive)
O=C(O)CCCC[C@@H]1CCSS1,0.11 h (inactive),0% (inactive),1 (inactive),0.958 (inactive),0.931,9120,9520,inactive,0.53 (inactive)
Nc1nc2[nH]c(=O)cnc2c(=O)[nH]1,0 h (inactive),-5% (inactive),1 (inactive),1.09 (inactive),0.997,10400,9560,inactive,0.655 (inactive)
N=C(N)c1ccc(N)cc1,-0.005 h (inactive),-2% (inactive),1 (inactive),0.998 (inactive),2.25,8960,8980,inactive,-0.075 (inactive)
NC1CCN(O)C1=O (stereo not drawn),0.11 h (inactive),0% (inactive),1 (inactive),0.997 (inactive),1.98,10200,10200,inactive,0.075 (inactive)
OC[C@H]1O[C@@H](n2cnc3c(NC4CCCCC4)ncnc32)[C@H](O)[C@@H]1O,0.08 h (inactive),-1% (inactive),1 (inactive),0.959 (inactive),1.25,9650,10100,inactive,0.865 (inactive)
NOCC(=O)O,-0.075 h (inactive),-1% (inactive),1 (inactive),1.12 (inactive),1.94,9990,8920,inactive,0.555 (inactive)
CCCCCCCCCC[Si](C)(C)CCC(=O)NC(Cc1ccc(C)cc1)c1ccccc1 (stereo not drawn),0.12 h (inactive),-1% (inactive),1 (inactive),1.02 (inactive),2.15,10100,9990,inactive,-0.33 (inactive)
CCCOC(=O)c1c(-c2ccccc2)nc(CC)c(C(=O)SCC)c1CCC,-0.02 h (inactive),-3% (inactive),1 (inactive),1.01 (inactive),0.935,9020,8910,inactive,-1.19 (inactive)
N[C@@H](Cc1cnc[nH]1)C(=O)O,0.03 h (inactive),0% (inactive),1.1 (inactive),0.99 (inactive),1.08,9970,10100,inactive,0.865 (inactive)
Fc1ccc(CN(C2=NCCN2)c2c(Cl)cccc2Cl)cc1,-0.015 h (inactive),1% (inactive),1 (inactive),0.978 (inactive),0.985,8870,9060,inactive,-0.75 (inactive)
[Li+],-0.09 h (inactive),-1% (inactive),1 (inactive),0.887 (inactive),0.586,9680,10900,inactive,-0.05 (inactive)
NC(=O)c1ccccc1,-0.185 h (inactive),0% (inactive),1 (inactive),0.988 (inactive),1.76,9430,9540,inactive,0.385 (inactive)
O=[N+]([O-])c1ccc(CSc2ncnc3c2ncn3[C@@H]2O[C@H](CO)[C@H](O)C2O)cc1 (stereo partly drawn),-0.085 h (inactive),-4% (inactive),0.9 (inactive),1.12 (inactive),0.942,10500,9340,inactive,1.67 (inactive)
NC(CCCP(=O)(O)O)C(=O)O (stereo not drawn),0.105 h (inactive),-3% (inactive),1 (inactive),1.08 (inactive),1.92,10400,9550,inactive,0.21 (inactive)
Nc1ccc(N2C(=O)c3ccccc3C2=O)c(Cl)c1,0.15 h (inactive),0% (inactive),1 (inactive),0.973 (inactive),1.66,10200,10500,inactive,0.45 (inactive)
O=c1ccn([C@@H]2O[C@H](COP(=O)(O)OP(=O)(O)O)[C@@H](O)[C@H]2O)c(=O)[nH]1,0.165 h (inactive),-1% (inactive),1 (inactive),0.992 (inactive),1.43,9420,9500,inactive,0.745 (inactive)
O=C(O)Cc1ccc(O)c(O)c1,-0.08 h (inactive),-1% (inactive),1 (inactive),0.965 (inactive),1.22,9890,10200,inactive,-0.87 (inactive)

SMILES,period change [1],inhibition [2],fluorescence ratio (interference) [3],"fold change [4, 7]","fold change [4, 8]","cell count [4, 9]","cell count [4, 10]",outcome [5],z-score [6]
CC1(C)CCC(NC(=O)[C@@H](N)CCC(=O)O)CC1,-0.095 h (inactive),-6% (inactive),1 (inactive),1.1 (inactive),1.15,11000,9970,inactive,0.125 (inactive)
Nc1nc2c(nc(Br)n2C2OC3COP(=O)(O)O[C@@H]3C2O)c(=O)[nH]1 (stereo partly drawn),-0.01 h (inactive),-2% (inactive),1 (inactive),1.05 (inactive),1.74,10000,9530,inactive,0.555 (inactive)
CC(=O)SCC[N+](C)(C)C,0.015 h (inactive),0% (inactive),1 (inactive),1.01 (inactive),2.3,10500,10400,inactive,0.495 (inactive)
N[C@@H](Cc1ccc(O)c(I)c1)C(=O)O,0.02 h (inactive),-4% (inactive),0.9 (inactive),1.11 (inactive),0.663,11600,10400,inactive,0.59 (inactive)
OCC1NCC(O)C(O)C1O (stereo not drawn),0.035 h (inactive),-2% (inactive),1 (inactive),0.93 (inactive),1.34,9950,10700,inactive,-0.145 (inactive)
NCCCCCCCCCCN,0 h (inactive),2% (inactive),1 (inactive),0.948 (inactive),1.23,10300,10900,inactive,-0.23 (inactive)
C=CCn1c(=O)c2c(nc(-c3ccc(S(=O)(=O)O)cc3)n2C)n(C)c1=O,-0.155 h (inactive),-3% (inactive),1 (inactive),1.02 (inactive),2.49,10300,10100,inactive,0.335 (inactive)
CC1=C(C(=O)O)N2C(=O)[C@@H](NC(=O)C(N)C3=CCC=CC3)[C@H]2SC1 (stereo partly drawn),-0.045 h (inactive),0% (inactive),1 (inactive),1.02 (inactive),1.79,10500,10300,inactive,-0.29 (inactive)
COc1cccc(C(=O)NCCN2CCN(c3ccc(Cl)cc3)CC2)c1,-0.035 h (inactive),0% (inactive),1 (inactive),1.02 (inactive),1.92,9900,9720,inactive,-0.845 (inactive)
COc1ccccc1CNCCCCCCNCCCCCCCCNCCCCCCNCc1ccccc1OC,0.295 h (inactive),11% (inactive),1 (inactive),1.1 (inactive),0.839,8650,7890,inactive,-1.19 (inactive)
C[C@H](O)C(=O)C1=Nc2c(nc(N)[nH]c2=O)NC1,0.19 h (inactive),-3% (inactive),0.9 (inactive),0.965 (inactive),1.64,10200,10500,inactive,0.4 (inactive)
O=C(O)/C(=C/c1c(C(=O)O)[nH]c2cc(Cl)cc(Cl)c12)c1ccccc1,0.21 h (inactive),0% (inactive),1 (inactive),1.07 (inactive),0.725,9940,9320,inactive,1.03 (inactive)
CC(O)C(O)[C@H]1CNc2nc(N)[nH]c(=O)c2N1 (stereo partly drawn),-0.26 h (inactive),-4% (inactive),1 (inactive),0.979 (inactive),1.26,10500,10800,inactive,0.515 (inactive)
C[C@H]1CC2C3CCC4=CC(=O)C=C[C@]4(C)[C@@]3(Cl)[C@@H](O)C[C@]2(C)[C@@]1(O)C(=O)CO (stereo partly drawn),-0.07 h (inactive),-3% (inactive),1 (inactive),0.918 (inactive),1.96,7200,7840,inactive,1.25 (inactive)
O=C(c1cc(O)c(O)c([N+](=O)[O-])c1)c1ccccc1F,0.055 h (inactive),5% (inactive),0.9 (inactive),1.18 (inactive),1.45,7010,5940,inactive,-0.165 (inactive)
Cc1cccc(C2CN(C)CCc3c2cc(O)c(O)c3Cl)c1 (stereo not drawn),0.11 h (inactive),-4% (inactive),1 (inactive),0.998 (inactive),1.65,6330,6340,inactive,-1.29 (inactive)
CC(=O)[C@H]1CCC2C3CC=C4C[C@@H](OS(=O)(=O)O)CC[C@]4(C)C3CC[C@@]21C (stereo partly drawn),0.02 h (inactive),1% (inactive),1 (inactive),0.987 (inactive),1.53,10100,10300,inactive,2.2 (active)
CCC1(O)CC2CN(CCc3c([nH]c4ccccc34)[C@@](C(=O)OC)(c3cc4c(cc3OC)N(C)C3[C@]45CCN4CC=C[C@@](CC)([C@@H](OC(C)=O)[C@]3(O)C(=O)OC)[C@H]45)C2)C1 (stereo partly drawn),0.43 h (inactive),-2% (inactive),1 (inactive),1.18 (inactive),0.644,1680,1430,inactive,-1.17 (inactive)
CCCC[C@@]1(C2CCCC2)Cc2cc(OCC(=O)O)c(Cl)c(Cl)c2C1=O,-0.06 h (inactive),0% (inactive),1 (inactive),0.958 (inactive),1.45,8870,9260,inactive,2.93 (active)
CCCn1c(=O)c2c(ncn2C)n(CCC)c1=O,-0.02 h (inactive),-3% (inactive),1.1 (inactive),1 (inactive),1.17,10000,9990,inactive,0.46 (inactive)
O=C(c1ccc2c(c1)OCCO2)N1CCCCC1,-0.22 h (inactive),-1% (inactive),1 (inactive),1.07 (inactive),1.38,9110,8530,inactive,0.315 (inactive)
